# Source: PubChem BioAssay
# RORgamma inh – inhibitors of mouse ROR gamma transcriptional activity; P51450; Drosophila S2 Gal4-RORgamma UAS-luciferase reporter, 20 h; Potency, µM (series often up to 53.6 µM), for inactives: at the top dose activity change, negative = inhibition, usual class: inhibitors; actives 5.4% (n = 310,000); note: nearly all actives have a fitted effect of over 60% in size
#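 A Gal4/UAS one-hybrid system in insect cells: metallothionein-promoter Gal4–ROR gamma fusion plus Photinus luciferase reporter. Copper sulfate 700 uM final, 20 hr ambient incubation, luminescent detection after 10 min with reagent.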
# PLK1 PBD block – blocks phosphopeptide binding to human PLK1 polo-box domain | actives 2.8% (n = 360,000) | AID 720504 | P53350 | Plk1 PBD binding of FITC phosphopeptide, fluorescence polarization | Potency, µM, for inactives: max response, negative = inhibition, usual class: inhibitors; note: series mostly up to about 57 µM; nearly all actives have a fitted effect of over 65% in size
# VP16 counter – counter-screen for ROR gamma inhibitors: Gal4-VP16 reporter; Drosophila S2 Gal4-VP16 UAS-luciferase, luminescence, 20 h; Potency, µM (doses to about 53.6 µM), for the others: top-dose activity, negative = inhibition, most hits filed as inhibitors; actives 3.5% (n = 310,000);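 note: Gal4-VP16 expression switched on by copper sulfate through the metallothionein promoter; nearly all actives have a fitted effect of over 50% in size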
# ALDH1A1 block – ALDH1A1 (human) enzyme inhibition; P00352; Purified ALDH1A1, NADH fluorescence, propionaldehyde substrate; Potency, µM (titrated, usually from 75.3 µM), for inactives: at the highest dose activity, negative = inhibition, most hits filed as inhibitors; actives 7.3% (n = 220,000); AID 1030; active = well fitted inhibition curve with a large enough effect, not every such curve was filed as active; inconclusive = small, poorly fitted or top-dose-only effect, or another doubt; inactive = no such curve, though single readings can be large or run the other way;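 note: plate controls were no enzyme wells and a reference inhibitor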
# Sfp inh – Sfp phosphopantetheinyl transferase inhibition; Potency, µM, for inactives: largest response in the series, negative = inhibition, usual class: inhibitors; actives 3.5% (n = 310,000); Q9F4F7; Biochemical Sfp PPTase activity, qHTS;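 note: the enzyme is Sfp with the accession as filed and its product quenches rhodamine fluorescence; 0% = enzyme reaction without inhibitor and -100% = no enzyme wells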
#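 Sfp 15 nM + cpd, 15 min RT; start w/ rhodamine-CoA 5 uM, BHQ-2-YbbR 12.5 uM (final); 50 mM Hepes pH 7.6, 10 mM MgCl2, 0.01% NP-40, 0.01% BSA; read 525/598 nm at 0 and 30 min.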
# * = called active by the depositor; ? = inconclusive; . = not tested or not shown. In the library only some 12% were active in any assay of this set; here they are far more common. Unless noted, calls come from the whole dose curve; as a rule, active = well fitted curve in the direction sought with a large enough effect; inconclusive = small, poorly fitted or top-dose-only effect, or another doubt; inactive = no such curve, though single readings can be large; an effect the other way counts as inactive or inconclusive. Unless noted, % is set by controls: 0 for no effect and ±100 for the full control effect; potency is the fitted concentration of half-maximal effect.
SMILES,RORgamma inh,PLK1 PBD block,VP16 counter,ALDH1A1 block,Sfp inh
O=[N+]([O-])c1ccc(C2Oc3ccccc3C3CC(c4ccccc4)=NN32)s1 (stereo not given),11µM*,.,?,?,-15%
CC[C@H](C)[C@H](NC(=O)[C@H](C)NC(=O)[C@H](Cc1cnc[nH]1)NC(=O)[C@@H]1CCCN1C(=O)CNC(=O)[C@H](CC(C)C)NC(=O)[C@H](CC(C)C)NC(=O)[C@H](Cc1ccc(O)cc1)NC(=O)CNC(=O)[C@H](C)NC(=O)[C@H](CO)NC(=O)[C@H](CC(N)=O)NC(=O)[C@H](CC(C)C)NC(=O)[C@@H](NC(=O)[C@H](Cc1c[nH]c2ccccc12)NC(=O)CN)[C@@H](C)O)C(=O)O,1%,.,-5%,.,-11%
FC(F)(F)Oc1ccc(NC(=S)Nc2ccc(OC(F)(F)F)cc2)cc1,?,-4%,?,.,?
O=C(CSc1nc(-c2ccccc2)cc(=O)[nH]1)N1CCc2ccccc21,2%,3µM*,3%,0%,10%
CC1=C(C(=O)N(C)C)C(c2cccc(Cl)c2)NC(=O)N1 (stereo not given),11µM*,-6%,-2%,2%,16%
CCC[C@@H]1C[C@@]1(CCC)C(NP(=O)(c1ccccc1)c1ccccc1)c1ccc(Cl)cc1 (stereo not given in full),-2%,.,-7%,-14%,-3%
Nn1c(SCC(=O)Nc2ccc(OC(F)F)cc2)nnc(Cc2ccccc2)c1=O,.,6%,.,.,.
Oc1ccc2ccccc2c1CNc1ccc(Br)cc1,?,6.7µM*,?,.,-15%
COC(=O)c1ccc(/C=C/C(=O)c2cccc(OC)c2)cc1,?,-18%,?,-3%,?
O=C(NNc1nc2cc3c(cc2s1)OCO3)c1ccc(F)cc1,1.3µM*,-2%,?,?,28µM*
O=C(Cc1ccccc1I)Nc1ccccc1,5%,.,-17%,4%,26%
CC(C)c1nnc(NC(=O)c2sc3ccccc3c2Cl)s1,8.9µM*,0%,?,?,7%
CC1CC=CC2C1C(=O)N(Cc1ccccc1)C2c1ccc2ccccc2c1C=Cc1ccccc1 (stereo not given),30%,.,11%,.,?
CCOc1ccc(OCCn2c(=S)[nH]c3ccccc32)cc1,5µM*,13µM*,5µM*,.,-83%
Cc1ccccc1OCC(=O)NC(Cc1c[nH]c2ccccc12)C(=O)O (stereo not given),13%,-6%,-7%,-7%,13%
O=C(NCCCl)NNc1c(Cl)cc(Cl)cc1Cl,-29%,-2%,3%,-2%,-24%
CCC(C)c1ccc(C(C)NC(=S)NC2CCCCC2)cc1 (stereo not given),2.8µM*,-4%,2µM*,.,16%
COC(=O)Cc1ccc(OC2(C)CCN(Cc3ccccc3OC(F)F)C2)cc1 (stereo not given),.,-6%,.,.,.
CC[C@]12c3[nH]c4cc(-c5ccco5)ccc4c3CCN1C(=O)[C@@H](CC(=O)NC/C=C(\C)CCC=C(C)C)C[C@@H]2C(=O)N1CCN(C(=O)c2ccco2)CC1,.,24µM*,.,.,.
CC(C)CSCC1OC(n2cnc3c(N)nccc32)C(O)C1O (stereo not given),.,-7%,.,.,.
COc1cccc(Nc2ncc3nc(C)c(=O)n(CCc4ccccc4)c3n2)c1,6%,.,8%,?,15%
CNC(=O)c1c(NC(=O)c2ccco2)sc2c1CCCC2,15%,-2%,-18%,.,-8%
COCCNC(=S)N/N=C(\C)c1ccccc1O,0.2µM*,-19%,0.45µM*,-4%,-3%
O=c1c(-c2cccc(F)c2)nc2cncnc2n1Cc1ccccc1Cl,-19%,.,4%,?,-5%
CCc1ccc(CSc2nccn2-c2ccccc2)cc1,8.9µM*,-4%,-28%,-5%,-4%
SMILES,RORgamma inh,PLK1 PBD block,VP16 counter,ALDH1A1 block,Sfp inh
CCc1ccc(NC(=O)CSc2ccc(-c3ccco3)nn2)cc1,9%,19µM*,-7%,?,35µM*
CCCCC(=O)Nc1sc2c(c1C(=O)OCC)CCC(C=O)=C2Cl,15%,.,-17%,10µM*,?
COC(=O)[C@]1(Cc2ccccc2)N[C@H](c2ccc(-c3cccc(Cl)c3)cc2)[C@@H]2C(=O)N(C)C(=O)[C@@H]21,.,-5%,.,.,.
COc1ccc(OC)c(NC(=O)CS(=O)(=O)c2cn(CC(=O)N3CCOCC3)c3ccccc23)c1,-1%,-3%,-2%,.,-2%
O=C(Nc1ccc2c(c1)OCO2)C1CC(c2ccccc2O)=NO1 (stereo not given),1.6µM*,2%,?,.,1%
Cc1cccc(N2CCN(C(=S)c3ccc(-c4ccccc4[N+](=O)[O-])o3)CC2)c1,-6%,?,-5%,?,?
COc1cc(/C=C2/SC(=S)N(CC(=O)Nc3nc4ccccc4s3)C2=O)cc(OC)c1OC,10µM*,-8%,-2%,4%,-2%
